Data taken from PubChem BioAssay AID2669 (National Center for Advancing Translational Sciences (NCATS), 2010).
Inconclusive results are not listed. Where a call stands in place of a potency, no number is given. Calls of active or inactive are those of the source. Calls follow the shape of the dose curve; as a rule, active = well fitted inhibition curve with a large enough effect; inconclusive = small, poorly fitted or top-dose-only effect, or effect the other way; inactive = flat fitted curve, though single readings scatter.

Assay: qHTS Assay Multiplex Screening to Identify Dual Action Probes in a Cell Model of Huntington: Cytoprotection (Protease relase)
Text: NIH Chemical Genomics Center [NCGC]
NIH Molecular Libraries Probe Production centers Network [MLPCN]
Assay Submitter (PI): Wei Zheng
Huntington's disease is a neurodegenerative disorder caused by a trinucleotide repeat expansion in Exon 1 of the Huntingtin gene. The CAG trinucleotide encodes glutamine and polyglutamine expansions cause cell death in selective areas of the brain. Huntington polyglutamine repeats have the tendency to form aggregates which are observable in later stages of the disease. The exact nature of the aggregates, whether toxic, protective, or insignificant, is unclear.
A stable PC12 cell line containing a gene fusion of Exon 1 of the Huntingtin gene linked to GFP under the control of the inducible ecdysone promoter were used as the cell-based model of Huntington Disease for high throughput screening. Exon 1 of the Huntingtin gene contained an expansion of 103 polyglutamines (Q103) which, when expressed, caused cell death and distinct, bright GFP aggregates. The amount of cell death and the size and intensity of GFP aggregates increased over time and induction level. In the primary screen, cell death were quantified with a measurement of ATP content in the cells. A maximal 40-50% of cell death was observed when the Huntington gene was induced in this cell line.
We optimized this assay in a homogeneous 1536 well format. A quantitative high throughput screen (qHTS) was conducted on the PC12 cells which were induced to express the toxic fusion construct. Small molecules which prevented cell death were considered hits, and were further studied. The present assay is an alternate assay for cytoprotection using Promega's Cytotox-Glo reagent.
PC12 cells stably containing a construct with an ecdysone inducible promoter expressing GFP fused to the exon 1 of HTTQ103 (Huntington protein which containing a 103 ployglutamine expansion) were used.
NCGC Assay Protocol Summary:
Sequence, Parameter, Description
1, Reagent, 5 uL 1500 cells/well 1536 TC treated White clear bottom plate
2, Compound, 23 nL Tebufenozide inducer (100 nM final) to all columns
3, Compound, 23 nL 40 uM to 0.5 nM Libraries
5, Reagent, 2 ul Promega's Cytotox-Glo assay reagent
6, Detector, 4 sec integration with a Viewlux Luminescent
Media consisted of phenol red free DMEM + 5% equine serum (Hyclone # SH30072.03 ), 5% supplemented Bovine Calf Serum (Hyclone # SH30074.03 ), 1x pen/strep, no G418

| SMILES | Potency |
| --- | --- |
| Oc1cc(Cl)ccc1Oc1ccc(Cl)cc1Cl | inactive |
| C[C@@]1(CO)[C@H](O)CC[C@@]2(C)[C@H]1CC[C@H]1C[C@@H]3C[C@@]12CC[C@]3(O)CO | inactive |
| CCC(C)C(=O)OC1C(O)C2C(CN3CC(C)CCC3[C@]2(C)O)C2C[C@]34O[C@@]5(O)C(OC(=O)C(C)(O)CC)CCC3(C)C5C(OC(C)=O)C(OC(C)=O)C4[C@@]21O (some centres not stated) | inactive |
| NC(=O)c1sc2nc3c(c(-c4cccs4)c2c1N)CCCC3 | inactive |
| CC[C@]1(C2=NCCN2)Cc2ccccc2O1 | inactive |
| O=C1C=C2C=C[C@H]3C[C@@]2(O1)[C@H]1CCCCN31 | 794 nM (active) |
| C[C@H]1CC[C@@]2(NC1)O[C@@H]1C[C@H]3[C@@H]4CC=C5C[C@@H](O)CC[C@]5(C)[C@@H]4CC[C@]3(C)[C@@H]1[C@@H]2C | inactive |
